Data: PubChem BioAssay (Tox21)
Several values for one entry are separate records, joined by “and”; a condition that tells them apart may be missing. Identical values can stand only once. Results filed as inconclusive are left out. A call without a number means that no potency is given here. Activity calls are given as the source filed them. Unless noted, the call rests on the fitted dose curve.

assay: qHTS assay for small molecules that induce genotoxicity in human embryonic kidney cells expressing luciferase-tagged ATAD5 - cell viability (AID 651634); settings: HEK293T ATAD5-luc cells viability, CellTiter-Fluor, 15.5 h; series mostly up to 83.3 µM; further: nearly all actives have a fitted effect of over 25% in size
In short: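 HEK293T ATAD5-luc cells, 2,000/well; compound 15.5 hr, 37C/5% CO2; CellTiter-Fluor 30 min, 37C; fluorescence read.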
Potency means the concentration at half of the fitted maximal effect.

With `CCC1(CCC(C)C)C(=O)NC(=O)NC1=O` as the compound, how does the Potency read?
Its Potency is “inactive”.

For `C=CCN1C[C@H](C)N([C@H](c2ccc(C(=O)N(CC)CC)cc2)c2cccc(OC)c2)C[C@H]1C`, which Potency is on record?
Its Potency is “inactive”.

For `O=C(NC(=O)c1cc(F)c(F)cc1Cl)Nc1cc(F)ccc1N1CCC(C(=O)O)CC1`, which Potency is on record?
Its Potency is “inactive”.

With `[Cl-].[Cl-].[Hg+2]` as the compound, how does the Potency read?
Its Potency is 5.31 µM (active) and 30.5 µM (active) and 61.1 µM (active).

With `CC(=O)OC(c1ccccc1)C(Cl)(Cl)Cl` (stereo not given) as the compound, how does the Potency read?
The Potency was “inactive”.

With `Cc1ncc(C[n+]2csc(CCO)c2C)c(N)n1` as the compound, how does the Potency read?
The Potency was “inactive”.

For `CN1CC[C@]23c4c5ccc(O)c4O[C@H]2[C@@H](O)C=C[C@H]3[C@H]1C5`, which Potency is on record?
The Potency was “inactive”.

For `Nc1c(Br)cc(Br)c2c1C(=O)c1ccccc1C2=O`, which Potency is on record?
The Potency was “inactive”.

With `CCC(C)(C)O` as the compound, how does the Potency read?
Its Potency is “inactive”.

For `O=[N+]([O-])c1cc(Cl)c(Cl)cc1Cl`, which Potency is on record?
Its Potency is “inactive”.

With `CN(C)c1ccc(N=O)cc1` as the compound, how does the Potency read?
Its Potency is 61.3 µM (active) and 54.5 µM (active).

Which Potency does the source give for `CC1(C)[C@H](C(=O)O[C@H](C#N)c2cccc(Oc3ccccc3)c2)[C@@H]1C=C(Br)Br` here?
The Potency was “inactive”.

For `CC(=O)NNc1ccccc1`, which Potency is on record?
Its Potency is 10.8 µM (active).

With `Nc1ccccc1C(=O)OCCc1ccccc1` as the compound, how does the Potency read?
The Potency was “inactive”.

With `O=S(=O)(c1ccccc1)c1ccccc1` as the compound, how does the Potency read?
The Potency was “inactive”.

With `CCNC(=O)NC(=O)/C(C#N)=N/OC` as the compound, how does the Potency read?
The Potency was “inactive”.

For `C[Si](Cn1cncn1)(c1ccc(F)cc1)c1ccc(F)cc1`, which Potency is on record?
Its Potency is “inactive”.

For `C[C@]12C=CC3=C4CCC(=O)C=C4CC[C@H]3[C@@H]1CC[C@@H]2O`, which Potency is on record?
Its Potency is “inactive”.

Which Potency does the source give for `FC(Cl)(Cl)C(F)(Cl)Cl` here?
The Potency was “inactive”.

With `O=C(O)C(O)C(O)C(=O)O` (stereo not given) as the compound, how does the Potency read?
The Potency was “inactive”.

With `CC(Oc1cc(Cl)c(Cl)cc1Cl)C(=O)O` (stereo not given) as the compound, how does the Potency read?
Its Potency is “inactive”.

Which Potency does the source give for `Cc1ccc(N)c(C)c1` here?
The Potency was “inactive”.

Which Potency does the source give for `COP(=O)(OC)OC(Br)C(Cl)(Cl)Br` (stereo not given) here?
The Potency was “inactive”.

For `O=CC=O`, which Potency is on record?
Its Potency is “inactive”.

assay: qHTS assay for small molecule disruptors of the mitochondrial membrane potential - cell viability (AID 720634); settings: HepG2 viability, ATP luminescence (CellTiter-Glo), 1 h; series mostly up to 83.2 µM; further: nearly all actives have a fitted effect of over 20% in size
In short: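 Luminescence from CellTiter-Glo (ATP content) gave viability in HepG2 cells, read in the same wells as the MMP dye assay after 1 hr compound exposure at 37 C.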

Which Potency does the source give for `CCC1(CCC(C)C)C(=O)NC(=O)NC1=O` here?
Its Potency is “inactive”.

For `C=CCN1C[C@H](C)N([C@H](c2ccc(C(=O)N(CC)CC)cc2)c2cccc(OC)c2)C[C@H]1C`, which Potency is on record?
The Potency was “inactive”.

With `O=C(NC(=O)c1cc(F)c(F)cc1Cl)Nc1cc(F)ccc1N1CCC(C(=O)O)CC1` as the compound, how does the Potency read?
The Potency was “inactive”.

For `CC(=O)OC(c1ccccc1)C(Cl)(Cl)Cl` (stereo not given), which Potency is on record?
The Potency was “inactive”.

Which Potency does the source give for `Cc1ncc(C[n+]2csc(CCO)c2C)c(N)n1` here?
Its Potency is “inactive”.

Which Potency does the source give for `CN1CC[C@]23c4c5ccc(O)c4O[C@H]2[C@@H](O)C=C[C@H]3[C@H]1C5` here?
Its Potency is “inactive”.

For `Nc1c(Br)cc(Br)c2c1C(=O)c1ccccc1C2=O`, which Potency is on record?
The Potency was “inactive”.

For `CCC(C)(C)O`, which Potency is on record?
Its Potency is “inactive”.

Which Potency does the source give for `O=[N+]([O-])c1cc(Cl)c(Cl)cc1Cl` here?
Its Potency is “inactive”.

For `CN(C)c1ccc(N=O)cc1`, which Potency is on record?
Its Potency is 17.3 µM (active) and 48.6 µM (active).

Which Potency does the source give for `CC(=O)NNc1ccccc1` here?
The Potency was “inactive”.

Which Potency does the source give for `O=C(O)COc1cc(Cl)c(Cl)cc1Cl` here?
Its Potency is “inactive”.

For `NP(N)(=O)NC(=O)c1ccc(F)cc1`, which Potency is on record?
The Potency was “inactive”.

Which Potency does the source give for `O=S(=O)(c1ccccc1)c1ccccc1` here?
The Potency was “inactive”.

Which Potency does the source give for `O=C(O)CCCOc1ccc(Cl)cc1Cl` here?
The Potency was “inactive”.

With `C[Si](Cn1cncn1)(c1ccc(F)cc1)c1ccc(F)cc1` as the compound, how does the Potency read?
Its Potency is 31.6 µM (active).

Which Potency does the source give for `C[C@]12C=CC3=C4CCC(=O)C=C4CC[C@H]3[C@@H]1CC[C@@H]2O` here?
The Potency was “inactive”.

Which Potency does the source give for `FC(Cl)(Cl)C(F)(Cl)Cl` here?
The Potency was “inactive”.

With `CCC1(C2=NCCN2)Cc2ccccc2O1` (stereo not given) as the compound, how does the Potency read?
The Potency was “inactive”.

For `O=C(O)C(O)C(O)C(=O)O` (stereo not given), which Potency is on record?
The Potency was “inactive”.

Which Potency does the source give for `Nc1ccc2c(c1)Cc1ccccc1-2` here?
The Potency was “inactive”.

With `CC(Oc1cc(Cl)c(Cl)cc1Cl)C(=O)O` (stereo not given) as the compound, how does the Potency read?
Its Potency is “inactive”.

Which Potency does the source give for `CN1C[C@H](C(=O)N[C@]2(C)O[C@@]3(O)[C@@H]4CCCN4C(=O)[C@H](Cc4ccccc4)N3C2=O)C=C2c3cccc4[nH]cc(c34)C[C@H]21` here?
The Potency was “inactive”.

With `C=C(C)C(=O)OCCCCOC(=O)C(=C)C` as the compound, how does the Potency read?
The Potency was “inactive”.

With `Cc1ccc(N)c(C)c1` as the compound, how does the Potency read?
Its Potency is “inactive”.

With `COP(=O)(OC)OC(Br)C(Cl)(Cl)Br` (stereo not given) as the compound, how does the Potency read?
The Potency was “inactive”.

For `CC[N+]1(CCOC(=O)C(O)(c2ccccc2)c2ccccc2)CCCCC1`, which Potency is on record?
Its Potency is “inactive”.

Which Potency does the source give for `O=CC=O` here?
Its Potency is “inactive”.

With `C[CH2][Hg][S]c1ccccc1C(=O)O` as the compound, how does the Potency read?
The Potency was 13.3 µM (active) and 15.4 µM (active).

assay: qHTS assay for small molecule disruptors of the mitochondrial membrane potential (AID 720635; active means well fitted inhibition curve with a large enough effect in the signal ratio in the repeat runs; the % refers to the signal ratio); settings: HepG2 mitochondrial membrane potential, Mito-MPS dye ratio; series mostly up to 83.2 µM
In short: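 HepG2 cells exposed to compound 1 hr at 37C, then Mito-MPS dye 30 min. Ratio read of aggregate (540/590 nm) versus monomer (490/535 nm) fluorescence.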

With `C=CCN1C[C@H](C)N([C@H](c2ccc(C(=O)N(CC)CC)cc2)c2cccc(OC)c2)C[C@H]1C` as the compound, how does the Potency read?
The Potency was “inactive”.

With `CC(=O)OC(c1ccccc1)C(Cl)(Cl)Cl` (stereo not given) as the compound, how does the Potency read?
The Potency was 54.5 µM (active).

For `CN1CC[C@]23c4c5ccc(O)c4O[C@H]2[C@@H](O)C=C[C@H]3[C@H]1C5`, which Potency is on record?
The Potency was “inactive”.

With `Nc1c(Br)cc(Br)c2c1C(=O)c1ccccc1C2=O` as the compound, how does the Potency read?
The Potency was 2.29 µM (active).

With `Nc1ccccc1C(=O)OCCc1ccccc1` as the compound, how does the Potency read?
Its Potency is 48.8 µM (active) and 43.3 µM (active).

For `C[Si](Cn1cncn1)(c1ccc(F)cc1)c1ccc(F)cc1`, which Potency is on record?
Its Potency is 56.3 µM (active) and 27.3 µM (active).

For `FC(Cl)(Cl)C(F)(Cl)Cl`, which Potency is on record?
The Potency was “inactive”.

Which Potency does the source give for `CCC1(C2=NCCN2)Cc2ccccc2O1` (stereo not given) here?
The Potency was “inactive”.

For `CN1C[C@H](C(=O)N[C@]2(C)O[C@@]3(O)[C@@H]4CCCN4C(=O)[C@H](Cc4ccccc4)N3C2=O)C=C2c3cccc4[nH]cc(c34)C[C@H]21`, which Potency is on record?
The Potency was 4.22 µM (active) and 9.73 µM (active) and 18 µM (active).

For `CC[N+]1(CCOC(=O)C(O)(c2ccccc2)c2ccccc2)CCCCC1`, which Potency is on record?
Its Potency is “inactive”.

Which Potency does the source give for `O=CC=O` here?
Its Potency is “inactive”.

With `C[CH2][Hg][S]c1ccccc1C(=O)O` as the compound, how does the Potency read?
The Potency was 11.9 µM (active) and 15.4 µM (active).
